According to PMC4552634, “A New Set of Chemical Starting Points with Plasmodium falciparum Transmission-Blocking Potential for Antimalarial Drug Discovery” (PLoS ONE, 2015):
Where two headings read alike, the source gives them in different places. The campaign covered roughly 13,000 compounds. About 3,200 (25%) showed an effect of 50% or more. The list shows a part of the results.

Test system: P. falciparum stage V gametocytes
Set-up: BacTiter-Glo ATP luminescence viability of purified stage V gametocytes in 384-well plates, per cent inhibition versus DMSO
Details: 48 h, 5 µM, inhibitor

Row | Structure (SMILES) | % Inhibition [%] | % Inhibition (% Inhibition) [%]
1 | CCCC1N=C(N)N=C(N)N1c1cccc(C(F)(F)F)c1 (stereo not drawn) [TCMDC-131298] | -25.37 | –
2 | O=C(O)CCSSc1cccc[n+]1[O-] [TCMDC-141973] | 168.8 | –
3 | CC(Cc1ccc(NC(=O)c2ccc(CC(C)NCc3ccc(Cl)c(Cl)c3)cc2)cc1)NCCc1cccc(Cl)c1 (stereo not shown) [TCMDC-139806] | 8.931 | –
4 | Cc1nc(-c2cccc(C(=O)Nc3cnc4ccccc4c3)c2)no1 [TCMDC-135810] | 8.288 | –
5 | CCS(=O)(=O)Nc1ccc2[nH]cc(C3CCN(CCC4CCN(C(=O)/C=C/c5ccc(Cl)c(Cl)c5)CC4)CC3)c2c1 [TCMDC-139930] | 78.45 | –
6 | CCNc1cc(C(=O)N[C@@H](Cc2ccccc2)[C@H](O)CNCc2cc(C#N)ccc2OC)cc(N2CCCC2=O)c1 [TCMDC-141684] | 32.6 | –
7 | CC(C)c1ccc(N(CC(=O)N/N=C/c2ccc(C(F)(F)F)cc2)S(=O)(=O)c2ccc(C(F)(F)F)cc2)cc1 [TCMDC-135354] | 13.17 | –
8 | Oc1cc(-c2nc(C3(CNCc4ccc(Cl)cc4)CCCCC3)[nH]c2-c2ccncc2)ccc1Cl [TCMDC-141155] | -6.27 | –
9 | COC(=O)c1ccc(CC(C)NCC(O)c2ccc(Cl)c(Cl)c2)cc1 (stereo not drawn) [TCMDC-131431] | 21.35 | –
10 | O=C(NC1CCCCC1)N(Cc1ccc(-c2ccc(CNC3CCCC3)cc2)cc1)C1CCN(Cc2ccccc2)CC1 [TCMDC-140639] | 105.2 | –
11 | CCc1cc2c(=O)c(-c3nc(C)cs3)c(N)oc2c(CN2CCCCC2)c1O [TCMDC-124016] | 0.6377 | –
12 | CC1(C)Cc2c(oc3ncn(CCn4cnc5oc6c(c5c4=N)CC(C)(C)SC6)c(=N)c23)CS1 [TCMDC-125795] | -5.815 | –
13 | COc1cccc(OC)c1OCCCOc1c(C)nc(N)nc1N [TCMDC-131352] | 5.526 | –
14 | O=C(NCc1cccc(F)c1)Nc1cccc(-c2ccc(-c3nc4ccc(F)cc4[nH]3)cc2)c1 [TCMDC-133293] | 6.951 | –
15 | COCCOCCOCCn1ccc2c3c(N)nc(N)nc3ccc21 [TCMDC-137974] | 22.53 | –
16 | Clc1ncnc2ncn(Cc3cccc(Br)c3)c12 [TCMDC-137635] | 63.17 | –
17 | O=[N+]([O-])c1cccc(CNCC2CCN(Cc3ccc4ccccc4c3)CC2)c1 [TCMDC-141207] | 30.18 | –
18 | COc1ccc(-c2ccc(NC(=O)c3ccc(C#N)cc3)cc2)cc1CN(C)CCO [TCMDC-132521] | 28.66 | –
19 | CCCNCc1ccc(-c2ccc(CN(CCOC)C(=O)[C@H]3CCCO3)cc2)nc1 [TCMDC-141530] | 80.98 | –
20 | CS(=O)(=O)Nc1ccc2[nH]cc(C3CCN(CCCCCNC(=O)/C=C/c4ccc(Cl)c(Cl)c4)CC3)c2c1 [TCMDC-139325] | -23.44 | –
21 | Cc1ccc2[nH]c(-c3ccc(C(=O)NC4CCN(Cc5ccccc5)CC4)cc3)nc2c1C [TCMDC-140449] | 4.358 | –
22 | COc1ccc2nccc([C@@H](O)CN3CCC(NCc4cc5cccc(OCc6ccccc6)c5[nH]4)CC3)c2c1 [TCMDC-141117] | 10.73 | –
23 | Oc1c(C(Nc2ccccn2)c2ccco2)cc(Cl)c2cccnc12 (stereo not drawn) [TCMDC-125324] | 60.61 | –
24 | CC(C)CNCc1cccc(-c2ccc(CN(C(=O)c3cccs3)C3CCN(Cc4ccccc4)CC3)cc2)c1 [TCMDC-140569] | 103.7 | –
25 | c1cncc(Oc2ccc(Nc3ccnc4cc(-c5cccc(CN6CCOCC6)c5)ccc34)cc2)c1 [TCMDC-138490] | -4.813 | –
26 | Cc1ccc([S+]([O-])Cc2ccc(Cl)cc2)cc1 (stereo not shown) [TCMDC-131393] | 8.887 | –

Row | Structure (SMILES) | % Inhibition [%] | % Inhibition (% Inhibition) [%]
27 | CC(=O)Nc1cccc(C(=O)Nc2cccc(-c3ccc(-c4nc5ccc(F)cc5[nH]4)cc3)c2)c1 [TCMDC-132139] | -25.67 | –
28 | CC(Cc1ccc(OCCN2CCN(c3ccc(Cl)cc3)CC2)cc1)NCC(O)c1cccc(C(F)(F)F)c1 (stereo not drawn) [TCMDC-131530] | 29.05 | –
29 | O=c1cc(NCCCNC(c2ccccc2)c2ccc(Cl)c(Cl)c2)[nH]c2ccccc12 (stereo not drawn) [TCMDC-139318] | 54.86 | –
30 | Cc1ccc(OCCCCON2C(N)=NC(N)=NC2(C)C)cc1C [TCMDC-131655] | 1.03 | –
31 | CC(=O)N[C@H](C(=O)Nc1ccc(-c2cccc(-c3nc4c(C)cccc4[nH]3)c2)cc1)C(C)C [TCMDC-136853] | -50.38 | –
32 | CCC(C)CN1C(=O)C(c2ccccc2)(c2ccccc2)N=C1N (stereo not drawn) [TCMDC-136799] | -2.713 | –
33 | CN(c1cc(NC(=O)c2cccs2)ccn1)C1CCN(Cc2cccc(F)c2)CC1 [TCMDC-135010] | 5.779 | –
34 | CCCCCCCN1CCC(CCNc2ccnc3ccc(OC)cc23)CC1 [TCMDC-139197] | 97.49 | –
35 | COc1cccc(-c2ccc(C(=O)NCC3CCCN(Cc4cccc(C(F)(F)F)c4)C3)s2)c1 (stereo not drawn) [TCMDC-134361] | 72.66 | –
36 | O=C(NCc1ccc(C(=O)NC2CCCCCC2)cc1)c1ccc(O)c(-c2ccc(Cl)c(Cl)c2)c1 [TCMDC-140846] | -16.48 | –
37 | COc1ccc(C(=O)C2CC2CN(C)CC(O)c2cc(C)c(OC)cc2C)cc1 (stereo not shown) [TCMDC-136800] | 56.77 | –
38 | COc1ccc2nccc([C@@H](O)CN3CCC(NCc4nc5c(cc4Cl)SCC(=O)N5)C(F)C3)c2c1 (stereo partly shown) [TCMDC-141717] | – | 2.766
39 | COc1ccc2[nH]cc(C3CC4CCC(C3)N4CCC3CCN(C(=O)/C=C/c4ccc(Cl)c(Cl)c4)CC3)c2c1 (stereo not shown) [TCMDC-139670] | 106 | –
40 | Cc1cc(C(=O)N[C@H]2CCN(Cc3ccc(OCCCN(C)C)cc3)C2)ccc1Br [TCMDC-140368] | 17.03 | –
41 | O=C(NCCCCN1CCC(c2ccc(Br)cc2)CC1)c1ccc(NC(=O)c2ccc(Cl)cc2)cc1 [TCMDC-138347] | 1.75 | –
42 | O=C(/C=C/c1ccc(Cl)c(Cl)c1)N1CCC(CCN2CCC(c3c[nH]c4cc5c(cc34)OCO5)CC2)CC1 [TCMDC-139836] | 55.11 | –
43 | O=C1Nc2cccc3c2C1(CCCCN1CCC(c2c(-c4ccccc4)[nH]c4ccccc24)CC1)CCC3 (stereo not shown) [TCMDC-140655] | 54.78 | –
44 | Cc1cc(Nc2nc(Nc3cccc(Cl)c3)nc3ccccc23)n[nH]1 [TCMDC-134695] | 12.71 | –
45 | Clc1ccc(-n2cnc3c(Nc4ccc(Oc5ccccc5)cc4)ncnc32)cc1Cl [TCMDC-138209] | 88.06 | –
46 | C=CCN1C(=O)CN(S(=O)(=O)c2ccc(-n3nc(C)cc3C)cc2)C1=S [TCMDC-131799] | -1.195 | –
47 | C=C[C@H]1CN2CC[C@H]1C[C@@H]2[C@@H](O)c1ccnc2ccccc12 [TCMDC-123933] | 7.627 | –
48 | CCn1c2c(c(=N)c3ccccc31)CCC2 [TCMDC-125756] | -4.824 | –
49 | COc1cccc(CC(=O)NC2CCN(c3ccnc4cc(Cl)ccc34)C2)c1 (stereo not shown) [TCMDC-133664] | 6.238 | –
50 | CCOC(=O)CCc1cc(F)c(F)c(OC[C@H](O)CNC(C)(C)C(O)c2ccc3ccccc3c2)c1 (stereo partly shown) [TCMDC-141731] | -25.49 | –
51 | Cc1nc2nc(N)nc(N)c2c(C)c1Cc1ccc(Cl)cc1 [TCMDC-137659] | 18.29 | –
52 | CS(=O)(=O)Cc1ccc(Nc2nccc(N3CCCc4cc(NC(=O)Nc5cccc(C(F)(F)F)c5)ccc43)n2)cc1 [TCMDC-134309] | 69.84 | –

Row | Structure (SMILES) | % Inhibition [%] | % Inhibition (% Inhibition) [%]
53 | O=S(=O)(Nc1cccc(CCN2CCC(N3CCCCC3)CC2)c1)c1cccc2ccccc12 [TCMDC-134069] | 73 | –
54 | CN1CCCC(CN2CCN(Cc3ccc(-c4cccc(-c5nc6ccc(F)cc6[nH]5)c4)cc3)CC2)C1 (stereo not shown) [TCMDC-133883] | 67.8 | –
55 | CN1CCN(CCCN(Cc2csc(-c3ccc(CNCc4ccccc4)cc3)n2)C(=O)Nc2ccc3ccccc3c2)CC1 [TCMDC-141642] | 43.35 | –
56 | Cn1c(=O)c(-c2c(Cl)cccc2Cl)cc2cnc(Nc3ccc(N4CCOCC4)cc3)nc21 [TCMDC-137156] | -23.94 | –
57 | CCCN1CCc2c(sc3nc(SCC(=O)Nc4ccc(C)cc4)n(-c4ccc(C)cc4)c(=O)c23)C1 [TCMDC-125451] | 5.583 | –
58 | O=C(/C=C/c1ccc(Cl)cc1)NCCCCCN1CCCC(C(=O)Nc2ccc(Cl)c(Cl)c2)C1 (stereo not shown) [TCMDC-136125] | -14.11 | –
59 | N=C(N)NCCN(Cc1ccccc1)c1ccccc1 [TCMDC-131837] | 26.01 | –
60 | Clc1cccc(C=NNc2ccnc3ccccc23)c1 [TCMDC-142057] | -48.21 | –
61 | O=C(/C=C/c1ccc(Cl)c(Cl)c1)NCCCCN1CCCN(C(=O)Nc2cc(Cl)cc(Cl)c2)CC1 [TCMDC-135929] | -18.98 | –
62 | O=C(NC1CCN(c2ccnc3cc(Cl)ccc23)C1)c1ccccc1F (stereo not shown) [TCMDC-133660] | -3.046 | –
63 | NC(=S)Cc1ccc2c(c1)OCO2 [TCMDC-137863] | -6.254 | –
64 | Cc1ccc(-c2nnc(Nc3ccc(C(=O)N4CCCCC4)cc3)c3ccccc23)cc1S(=O)(=O)NCC1CCCO1 (stereo not drawn) [TCMDC-125618] | 37.21 | –
65 | COc1ccc2nccc([C@@H](O)CN3CCC(NCCOc4cccc(C(F)(F)F)c4Cl)CC3)c2c1 [TCMDC-140661] | 20.87 | –
66 | Cc1ccc(-n2c(Sc3ncnc4sccc34)nnc2N2CCCC2)cc1 [TCMDC-125247] | 65.97 | –
67 | CC(CN1CCN(C)CC1)C(=O)Nc1cccc(-c2cccc(-c3nc4ccccc4[nH]3)c2)c1 (stereo not drawn) [TCMDC-137141] | 72.32 | –
68 | Cc1onc(-c2c(F)cccc2Cl)c1C(=O)Nc1ccccc1I [TCMDC-125644] | -7.209 | –
69 | O=C(Cc1ccccc1)NC(CCN1CCC(O)(c2cccc(C(F)(F)F)c2)CC1)c1ccc(Cl)c(Cl)c1 (stereo not shown) [TCMDC-141711] | 14.28 | –
70 | Cc1noc(C)c1-c1cccc(CNCc2ccc(-c3ccc(-c4nc5cc(C(F)(F)F)ccc5[nH]4)s3)cc2)c1.O=C(O)C(F)(F)F [TCMDC-133062] | 33.98 | –
71 | Cc1cccc2nc(-c3ccc(-c4ccc(CNCC5CCCO5)cc4)cc3)[nH]c12.O=C(O)C(F)(F)F (stereo not drawn) [TCMDC-133093] | -8.859 | –
72 | COc1ccc2c(c1CCNCCCCNCCc1c(OC)ccc3c1CCCC3)CCCC2 [TCMDC-137324] | 111.7 | –
73 | Cc1cc(NN=Cc2ccccc2F)c2cc(C(F)(F)F)ccc2n1 [TCMDC-142027] | -61.45 | –
74 | CN(C)CCOc1ccnc2ccc(NC(=O)Cc3ccc(-c4ccncc4)c4ccccc34)cc12 [TCMDC-139162] | 6.193 | –
75 | CCOC(=O)c1ccc(NC(=O)N[C@@H](Cc2ccccc2)C(=O)NC2CCN(Cc3ccc(O)cc3)C2)cc1 (stereo partly shown) [TCMDC-140502] | -28.76 | –
76 | COc1ccc(C(=O)N2CCC3(CC2)C(=O)N(CC(=O)NCC2CCCCC2)CN3c2ccccc2)c(OC)c1 [TCMDC-125170] | -47.66 | –
